Sfp inh: inhibitors of Bacillus subtilis Sfp phosphopantetheinyl transferase; AID 1490; Q9F4F7; 310,000 tested, 3.5% active; Potency, µM, usual class: inhibitors; Biochemical Sfp PPTase activity, qHTS;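 further: the enzyme is Sfp with the accession as filed and its product quenches rhodamine fluorescence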
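Compounds were incubated with enzyme (final 15 nM) for 15 min at room temperature before substrate addition started the reaction. Fluorescence at 525 nm excitation, 598 nm emission was recorded immediately and after 30 minutes.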
G9a inh: inhibitors of human histone lysine methyltransferase G9a; AID 504332; Potency, µM (titrated, usually from 102 µM), actives largely listed as inhibitors; G9a H3K9 monomethylation, AlphaScreen, 2 h; 350,000 tested, 8.8% active; further: nearly all actives have a fitted effect of over 75% in size
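AlphaScreen read-out: biotin-H3K9 peptide (500 nM) methylation by 20 nM enzyme with 20 uM SAM, 2 h at room temperature after 15 min compound preincubation; anti-monomethyl H3K9 antibody plus donor/acceptor beads, 10 min dark.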
Glioma ERSR ind: induces the endoplasmic reticulum stress response in human glioma cells; U87-MG GRP78 promoter luciferase reporter, 16 h; AID 602332; Potency, µM, actives largely listed as activators; 420,000 tested, 0.02% active; further: series mostly up to about 76 µM; nearly all actives have a fitted effect of over 35% in size
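Stably transfected U87-MG glioma cells carrying a GRP78-based luciferase sensor; 16 h compound incubation. Luminescence end-point read 10 min after Bright-Glo addition at room temperature.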
VDR inh: vitamin D3 receptor (human) inhibition; AID 504847; 400,000 tested, 0.93% active; VDR-SRC2-3 peptide fluorescence polarization, 2 h; Potency, µM, usual class: inhibitors; P11473
Target sequence (P11473 whole entry, looked up): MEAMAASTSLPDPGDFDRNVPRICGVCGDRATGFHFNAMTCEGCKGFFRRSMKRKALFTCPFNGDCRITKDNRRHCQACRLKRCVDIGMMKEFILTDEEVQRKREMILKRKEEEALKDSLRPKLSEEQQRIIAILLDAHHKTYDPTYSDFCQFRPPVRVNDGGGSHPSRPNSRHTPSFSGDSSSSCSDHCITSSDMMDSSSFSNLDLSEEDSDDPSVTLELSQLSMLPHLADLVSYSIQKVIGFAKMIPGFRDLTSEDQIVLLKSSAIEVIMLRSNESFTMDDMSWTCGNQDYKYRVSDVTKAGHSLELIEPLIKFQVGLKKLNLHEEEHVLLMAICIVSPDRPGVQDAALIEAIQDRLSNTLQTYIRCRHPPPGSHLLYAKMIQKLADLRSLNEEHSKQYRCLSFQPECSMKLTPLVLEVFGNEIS
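FP read-out; VDR + SRC2-3 coactivator peptide; 23 nl compound by pintool; 2 h RT incubation; reagents held at 4 deg C, protected from light.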
ALOX12 inh: ALOX12 (human) lipoxygenase inhibition; AID 1671190; 580,000 tested, 1.1% active; P18054; Potency, µM (top dose mostly 108 µM), actives largely listed as inhibitors; purified 12hLO, xylenol orange hydroperoxide absorbance
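Purified human 12hLO at 150 nM in 25 mM Hepes, 0.01% Triton X-100, pH 7.0, preincubated 15 min at room temperature with compound. Reaction started with 40 uM arachidonic acid, 30 min at room temperature. Hydroperoxide measured by Fe-xylenol orange, 573/405 nm absorbance ratio.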
Sfp PPTase conf: Sfp phosphopantetheinyl transferase inhibition, confirmation; AID 2701; Potency, µM (top dose mostly 114 µM), actives largely listed as inhibitors; Sfp PPTase enzymatic assay, qHTS titration; 380 tested, 79% active; shares compounds with Sfp inh
Target sequence (Q9F4F7 whole entry, looked up): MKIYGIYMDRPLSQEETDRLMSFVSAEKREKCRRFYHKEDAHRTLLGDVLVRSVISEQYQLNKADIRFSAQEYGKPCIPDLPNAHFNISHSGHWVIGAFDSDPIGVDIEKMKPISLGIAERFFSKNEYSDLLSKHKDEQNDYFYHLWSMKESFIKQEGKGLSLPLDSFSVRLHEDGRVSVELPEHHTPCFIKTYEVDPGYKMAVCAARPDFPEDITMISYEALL
Sfp gel assay: Blocks Sfp PPTase activity, gel read-out; Potency, µM, hits mostly inhibitors; shares compounds with Sfp inh; AID 2707; 210 tested, 20% active; purified Sfp, gel-based phosphopantetheinylation read-out;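 active means potency below 100 µM; inconclusive means dose-dependent response but potency above 100 µM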;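 further: potency is an IC50 for inhibitors of Sfp transfer activity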
A number is an active result; ! = a repeat was not active; [ ] = another dose, or the depositor's remark. The sample as a whole holds a higher share of hits than the screen did. Unless noted, the call rests on the fitted dose curve; in most records, active means well fitted curve in the direction sought with a large enough effect; inconclusive means small, poorly fitted or top-dose-only effect, or another doubt; inactive means no such curve, though single readings can be large; an effect the other way counts as inactive or inconclusive.

`O=C(Nc1nn[nH]n1)c1cccc([N+](=O)[O-])c1` gave Sfp inh inactive, G9a inh 25.1µM, Glioma ERSR ind inactive, VDR inh inactive and ALOX12 inh inactive.
`Cc1cccc(C)c1N1CCN(c2c(C)cccc2C)CC1` gave Sfp inh inactive, G9a inh 40µM, Glioma ERSR ind inactive, VDR inh inactive and ALOX12 inh inconclusive.
`O=C1N=C(N2CCCCC2)SC1=C1CCCCC1` gave Sfp inh inactive, G9a inh 25.1µM, Glioma ERSR ind inactive, VDR inh inactive and ALOX12 inh inactive.
Screening CCOc1ccc(-n2c(O)c(C=Nc3ccc(N(CC)CC)cc3)c(=O)[nH]c2=O)cc1 returned Sfp inh inconclusive, G9a inh inconclusive, Glioma ERSR ind inactive, VDR inh inactive and ALOX12 inh inactive.
Screening Oc1c(Br)cc(Br)cc1CN1CCN(Cc2ccccc2)CC1 returned Sfp inh inactive, G9a inh 45µM, Glioma ERSR ind inactive, VDR inh inactive and ALOX12 inh inactive.
`CN(C)Cc1cn(C[C@H]2C[C@@H]3CCN2C[C@@H]3C(=O)Nc2nccs2)nn1` gave ALOX12 inh inactive.
C[N+]12CCC(CC1)C(C#N)(N1CCOCC1)C2 (stereo not drawn) was read as Sfp inh inactive, G9a inh 50µM, Glioma ERSR ind inactive, VDR inh inactive and ALOX12 inh inconclusive.
`CCCCC/C=C\C/C=C\C/C=C\C/C=C\CCCC(=O)O` gave Sfp inh 63µM!, G9a inh 16µM!, Glioma ERSR ind inconclusive, VDR inh 7.9µM! and ALOX12 inh inactive[12.5 µM].
`CCN1C(=O)/C(=C/c2ccc(N(CC)CC)cc2OC)C(=O)NC1=S` gave Sfp inh inconclusive, G9a inh 35µM, Glioma ERSR ind inactive, VDR inh inconclusive and ALOX12 inh inactive.
Screening O=C(COc1ccccc1)NCCc1cnc[nH]1 returned Sfp inh inactive, G9a inh inactive, Glioma ERSR ind inactive, VDR inh inactive and ALOX12 inh inactive.
Screening COc1cc(CN2C(=O)NC(=O)C3(Cc4cc(C)ccc4N(C)C3)C2=O)cc(OC)c1 (stereo not drawn) returned Sfp inh inconclusive, G9a inh inconclusive, Glioma ERSR ind inactive, VDR inh inactive and ALOX12 inh inactive.
For CCCCC/C=C\C/C=C\C/C=C\CCCCC(=O)NCCO the results were Sfp inh inactive and VDR inh inactive.
`O=C1NC(=S)N(c2ccccc2)C(=O)/C1=C/c1ccco1` gave Sfp inh 22.4µM, G9a inh inactive[0.501 µM], Glioma ERSR ind inactive, VDR inh inconclusive and ALOX12 inh inconclusive.
`CC(=O)OC1CC2C(C)(C)C(O)C=C[C@@]2(C)C2CC[C@]3(C)C(=CC(=O)OC3c3ccoc3)[C@]12C` (stereo partly drawn) gave Sfp inh inactive, G9a inh inactive[2.33 µM], Glioma ERSR ind inactive and VDR inh 25µM.
`O=C1NC2(CCN(Cc3ccncc3)C2)OCc2ccccc21` (stereo not drawn) gave ALOX12 inh inactive.
O=[N+]([O-])c1ccc(N2CCC(O)CC2)c2ccncc12 was read as ALOX12 inh inactive.
For CCCCC/C=C\C/C=C\C/C=C\C/C=C\CCCC(=O)NCc1ccc(O)c(OC)c1 the results were Sfp inh inactive, G9a inh inactive, Glioma ERSR ind inconclusive and VDR inh 45µM.
`CCOC(=O)Nc1ccc(NCc2ccc(F)cc2)nc1N` gave Sfp inh 35µM, G9a inh 1.2µM, Glioma ERSR ind inactive, VDR inh 6.3µM, ALOX12 inh inconclusive and Sfp PPTase conf 15µM.
Screening c1ccc(C2CN3CCCC3CN2)cc1 (stereo not drawn) returned ALOX12 inh inactive.
For COc1cccc(CNCCc2ccccc2)c1OC the results were Sfp inh inactive, G9a inh inactive, Glioma ERSR ind inactive, VDR inh inactive and ALOX12 inh inactive.
Screening c1ccc(N2CCCC3(CCNCC3)C2)nc1 returned Sfp inh inactive, G9a inh inactive[12.7 µM], Glioma ERSR ind inactive, VDR inh 50.1µM and ALOX12 inh inactive.
For COc1ccc(CN2C(=O)NC(=O)/C(=C\c3cc(OC)c(OC)c(OC)c3)C2=O)cc1 the results were Sfp inh inactive, G9a inh inconclusive, Glioma ERSR ind inactive, VDR inh 50µM and ALOX12 inh inconclusive.
`Cc1cccc(-n2c(O)c(C=Nc3ccc(Br)cn3)c(=O)[nH]c2=O)c1` gave Sfp inh inactive, Glioma ERSR ind inactive, VDR inh 20µM and ALOX12 inh inconclusive.
`O=C1NC(=S)N(c2ccc(F)cc2)C(=O)/C1=C/c1ccccc1O` gave Sfp inh inactive, G9a inh inactive, Glioma ERSR ind inactive, VDR inh inactive and ALOX12 inh inconclusive.
Screening O=C(NCc1ccccc1)[C@H]1CN2CCC1C[C@@H]2Cn1cc(CC2CCCCC2)nn1 (stereo partly drawn) returned ALOX12 inh inactive.
`CCN1CCN(C(=O)Cc2ccccc2OC)CC1` gave Sfp inh inactive, G9a inh inactive, Glioma ERSR ind inactive, VDR inh inactive and ALOX12 inh inactive.
`COc1cccc(-n2c(/C=C/c3ccc(O)c(O)c3)nc3ccccc3c2=O)c1` gave Sfp inh inactive, G9a inh 45µM, Glioma ERSR ind inactive, VDR inh inactive and ALOX12 inh 32µM.
`COCC1CN(C2CCC2)CC12CCN(Cc1ccncc1)CC2` (stereo not drawn) gave ALOX12 inh inactive.
Cc1cc(N2C(=O)C3CCCN3C2c2sccc2C)no1 (stereo not drawn) was read as Sfp inh inconclusive, G9a inh 22µM, Glioma ERSR ind inactive, VDR inh inactive and ALOX12 inh inconclusive.
`O=Cc1cn(Cc2ccccc2F)c2ccccc12` gave Sfp inh inconclusive, G9a inh inactive, Glioma ERSR ind inactive, VDR inh inactive and ALOX12 inh inconclusive.
COc1ccc(C(=O)Cn2c(NCCCl)nc3ccccc32)cc1 was read as Sfp inh inactive, G9a inh inconclusive, Glioma ERSR ind inactive, VDR inh inactive and ALOX12 inh inconclusive.
For Cn1c(CNC(=O)c2ccco2)nnc1SCC(=O)N1c2ccccc2Sc2ccccc21 the results were Sfp inh inactive, G9a inh inconclusive, Glioma ERSR ind inactive, VDR inh inactive and ALOX12 inh inactive.
For CC[C@@H]1/C=C/C=C/C[C@H](C)[C@@H](O)[C@](C)(O)C(=O)[C@H](C)[C@@H](O)[C@H](C)C(=O)[C@H](C)[C@@H](O)[C@H](C)/C=C/C(=O)O[C@H]2[C@@H](C)[C@@H](CC1)O[C@@]1(CC[C@@H](C)[C@@H](C[C@H](C)O)O1)[C@@H]2C the results were Sfp inh 0.0006µM, G9a inh inactive, Glioma ERSR ind inactive, VDR inh inconclusive, Sfp PPTase conf inactive and Sfp gel assay inactive.
`CNCc1cn(C[C@H]2C[C@@H]3CCN2C[C@@H]3C(=O)NC2CCCCC2)nn1` gave ALOX12 inh inactive.
For COc1ccc(C=C2C(=O)NC(=S)NC2=O)cc1OC the results were Glioma ERSR ind inactive, VDR inh 40µM and ALOX12 inh inconclusive.
